# Experimental data taken from paper PMC7862700, “An all-to-all approach to the identification of sequence-specific readers for epigenetic DNA modifications on cytosine”.
# Legend:
# Assay in all cases: DAPPL (digital affinity profiling via proximity ligation, sequencing); 10 mM Tris-HCl pH 7.5, 50 mM NaCl, 1 mM DTT, 4% glycerol, room temperature, 30 min; GST-TFs on glutathione beads, 16-mer random dsDNA library, 0.1% formaldehyde crosslink after washing; high values mean tight binding
# FLI1 = biological target: T1, FLI1 (Homo sapiens, UniProt Q01543 1-452); conditions: protein: recombinant; tags: N-terminal GST; dsDNA, one strand shown
# T1 sequence: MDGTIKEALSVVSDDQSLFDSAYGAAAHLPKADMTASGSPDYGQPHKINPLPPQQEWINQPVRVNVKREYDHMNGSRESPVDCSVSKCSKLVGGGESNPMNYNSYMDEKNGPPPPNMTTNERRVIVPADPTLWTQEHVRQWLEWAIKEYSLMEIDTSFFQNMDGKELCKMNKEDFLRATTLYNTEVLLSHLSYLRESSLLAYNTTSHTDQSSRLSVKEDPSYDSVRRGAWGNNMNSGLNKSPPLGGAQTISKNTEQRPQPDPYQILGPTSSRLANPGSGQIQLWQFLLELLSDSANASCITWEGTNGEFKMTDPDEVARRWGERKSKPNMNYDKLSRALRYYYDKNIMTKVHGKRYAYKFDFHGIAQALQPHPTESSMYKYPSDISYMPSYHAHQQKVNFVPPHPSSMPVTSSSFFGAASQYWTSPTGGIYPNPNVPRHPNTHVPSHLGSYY
# Procedure, shortened: (§1)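 Binding signal is each hexamer's read frequency for a factor divided by its frequency in the tag-only sample. The factors were GST-fused human transcription factors from yeast, captured on glutathione beads, DNA-barcoded and pooled with that sample. Pools were incubated with 200 nmole of a random double-stranded 16-mer DNA library in Tris/NaCl/DTT/glycerol buffer at room temperature for 30 min, then washed, crosslinked with 0.1% formaldehyde, proximity-ligated with BsaI/T4 ligase (1 h, 37 °C), PCR-amplified and sequenced on an Illumina NextSeq500.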
# GABPA = biological target: T2, GABPA (Homo sapiens, UniProt Q06546 1-454); conditions: protein: recombinant; tags: N-terminal GST; dsDNA, one strand shown
# T2 sequence: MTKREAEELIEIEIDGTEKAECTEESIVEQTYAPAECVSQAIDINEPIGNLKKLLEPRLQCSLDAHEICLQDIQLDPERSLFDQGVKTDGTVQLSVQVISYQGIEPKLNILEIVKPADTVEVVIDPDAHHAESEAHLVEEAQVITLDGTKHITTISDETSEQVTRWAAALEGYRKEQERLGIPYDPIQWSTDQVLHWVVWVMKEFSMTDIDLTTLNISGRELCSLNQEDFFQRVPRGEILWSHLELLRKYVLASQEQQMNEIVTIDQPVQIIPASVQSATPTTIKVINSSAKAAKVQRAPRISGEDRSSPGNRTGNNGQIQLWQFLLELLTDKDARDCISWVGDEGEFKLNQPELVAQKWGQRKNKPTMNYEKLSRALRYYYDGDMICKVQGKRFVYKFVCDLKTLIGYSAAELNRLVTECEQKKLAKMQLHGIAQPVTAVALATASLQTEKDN
# Procedure, shortened: as §1
# SPIB = SPIB (Homo sapiens, UniProt Q01892 1-262); conditions: protein: recombinant; tags: N-terminal GST; dsDNA, one strand shown
# Procedure, shortened: as §1
# ELK3 = biological target: T3, ELK3 (Homo sapiens, UniProt P41970 1-407); conditions: protein: recombinant; tags: N-terminal GST; dsDNA, one strand shown
# T3 sequence: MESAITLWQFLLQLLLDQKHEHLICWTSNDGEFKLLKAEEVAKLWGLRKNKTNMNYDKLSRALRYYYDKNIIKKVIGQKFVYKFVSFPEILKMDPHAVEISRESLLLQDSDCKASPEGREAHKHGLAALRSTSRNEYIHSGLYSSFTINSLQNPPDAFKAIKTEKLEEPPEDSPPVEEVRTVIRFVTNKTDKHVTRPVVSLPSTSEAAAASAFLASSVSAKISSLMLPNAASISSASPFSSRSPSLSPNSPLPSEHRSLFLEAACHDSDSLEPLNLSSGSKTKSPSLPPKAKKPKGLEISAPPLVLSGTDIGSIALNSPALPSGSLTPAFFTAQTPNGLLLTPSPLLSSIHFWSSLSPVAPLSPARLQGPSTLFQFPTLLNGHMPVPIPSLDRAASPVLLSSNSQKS
# Procedure, shortened: as §1
# FEV = biological target: T4, FEV (Homo sapiens, UniProt Q99581 1-238); conditions: protein: recombinant; tags: N-terminal GST; dsDNA, one strand shown
# T4 sequence: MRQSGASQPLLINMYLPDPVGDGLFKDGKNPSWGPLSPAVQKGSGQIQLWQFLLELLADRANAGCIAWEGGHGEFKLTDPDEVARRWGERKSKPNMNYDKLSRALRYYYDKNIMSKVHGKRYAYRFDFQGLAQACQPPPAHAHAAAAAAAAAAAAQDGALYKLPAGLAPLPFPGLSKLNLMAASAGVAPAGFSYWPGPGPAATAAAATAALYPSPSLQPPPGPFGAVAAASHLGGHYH
# Procedure, shortened: as §1
# HSF1 = HSF1 (Homo sapiens, UniProt Q00613 1-529); conditions: protein: recombinant; tags: N-terminal GST; chain copies: 3; dsDNA, one strand shown
# Procedure, shortened: as §1
# ELF5 = biological target: T5, ELF5 (Homo sapiens, UniProt Q9UKW6-2 1-255); conditions: protein: recombinant; tags: N-terminal GST; dsDNA, one strand shown
# T5 sequence: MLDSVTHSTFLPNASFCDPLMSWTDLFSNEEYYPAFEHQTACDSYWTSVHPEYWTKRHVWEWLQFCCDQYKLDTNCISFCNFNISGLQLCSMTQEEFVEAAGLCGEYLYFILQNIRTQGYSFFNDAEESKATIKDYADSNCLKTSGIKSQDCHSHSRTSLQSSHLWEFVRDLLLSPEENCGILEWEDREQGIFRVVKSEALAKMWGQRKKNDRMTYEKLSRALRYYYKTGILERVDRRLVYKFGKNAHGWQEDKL
# Procedure, shortened: as §1
# ETV1 = ETV1 (Homo sapiens, UniProt P50549 1-477); conditions: protein: recombinant; tags: N-terminal GST; dsDNA, one strand shown
# Procedure, shortened: as §1
# ERF = biological target: T6, ERF (Homo sapiens, UniProt P50548 1-548); conditions: protein: recombinant; tags: N-terminal GST; dsDNA, one strand shown
# T6 sequence: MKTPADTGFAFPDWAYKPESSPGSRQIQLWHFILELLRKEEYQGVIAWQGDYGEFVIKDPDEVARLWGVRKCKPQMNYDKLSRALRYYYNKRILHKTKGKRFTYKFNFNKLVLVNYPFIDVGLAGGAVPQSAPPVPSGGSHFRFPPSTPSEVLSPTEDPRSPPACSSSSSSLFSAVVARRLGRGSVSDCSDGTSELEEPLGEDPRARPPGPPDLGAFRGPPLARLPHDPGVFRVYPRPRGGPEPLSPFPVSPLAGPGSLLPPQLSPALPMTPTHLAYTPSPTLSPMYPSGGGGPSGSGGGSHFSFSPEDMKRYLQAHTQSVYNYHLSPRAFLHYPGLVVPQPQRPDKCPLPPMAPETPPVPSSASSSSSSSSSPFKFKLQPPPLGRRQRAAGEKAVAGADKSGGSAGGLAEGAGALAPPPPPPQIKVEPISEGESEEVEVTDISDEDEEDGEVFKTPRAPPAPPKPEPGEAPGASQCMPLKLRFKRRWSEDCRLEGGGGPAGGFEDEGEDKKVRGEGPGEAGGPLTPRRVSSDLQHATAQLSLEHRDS
# Procedure, shortened: as §1
# ETV7 = biological target: T7, ETV7 (Homo sapiens, UniProt Q9Y603 1-341); conditions: protein: recombinant; tags: N-terminal GST; dsDNA, one strand shown
# T7 sequence: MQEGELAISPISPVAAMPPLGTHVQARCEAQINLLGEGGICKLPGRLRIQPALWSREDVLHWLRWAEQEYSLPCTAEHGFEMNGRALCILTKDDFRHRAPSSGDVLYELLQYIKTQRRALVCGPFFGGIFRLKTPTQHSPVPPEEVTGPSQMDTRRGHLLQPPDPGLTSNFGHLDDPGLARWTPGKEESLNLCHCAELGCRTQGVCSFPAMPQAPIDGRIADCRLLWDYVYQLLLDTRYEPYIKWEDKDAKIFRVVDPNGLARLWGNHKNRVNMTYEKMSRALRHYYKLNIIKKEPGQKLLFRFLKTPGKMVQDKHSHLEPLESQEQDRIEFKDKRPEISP
# Procedure, shortened: as §1
# Sequence of SPIB (Q01892 whole entry): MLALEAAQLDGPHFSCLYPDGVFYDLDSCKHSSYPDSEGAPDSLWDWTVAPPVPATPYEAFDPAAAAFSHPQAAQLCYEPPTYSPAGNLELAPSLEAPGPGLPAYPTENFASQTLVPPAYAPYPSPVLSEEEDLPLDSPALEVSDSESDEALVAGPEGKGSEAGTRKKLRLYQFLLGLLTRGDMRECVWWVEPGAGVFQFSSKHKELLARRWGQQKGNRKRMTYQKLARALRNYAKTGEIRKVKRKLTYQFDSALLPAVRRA
# Sequence of HSF1 (Q00613 whole entry): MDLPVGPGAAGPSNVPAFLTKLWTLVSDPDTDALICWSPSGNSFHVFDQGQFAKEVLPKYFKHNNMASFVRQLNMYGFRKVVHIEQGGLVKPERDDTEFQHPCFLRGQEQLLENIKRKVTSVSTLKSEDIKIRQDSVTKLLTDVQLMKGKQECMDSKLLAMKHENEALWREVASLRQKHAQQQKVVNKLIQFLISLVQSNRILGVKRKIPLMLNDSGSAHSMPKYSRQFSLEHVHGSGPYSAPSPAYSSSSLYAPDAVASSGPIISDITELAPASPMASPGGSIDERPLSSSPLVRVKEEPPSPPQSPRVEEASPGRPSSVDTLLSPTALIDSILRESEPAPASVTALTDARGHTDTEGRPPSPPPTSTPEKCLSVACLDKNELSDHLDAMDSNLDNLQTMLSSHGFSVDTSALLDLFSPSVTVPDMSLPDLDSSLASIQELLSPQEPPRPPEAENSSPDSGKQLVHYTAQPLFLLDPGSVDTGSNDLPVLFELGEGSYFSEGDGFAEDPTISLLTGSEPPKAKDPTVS
# Sequence of ETV1 (P50549 whole entry): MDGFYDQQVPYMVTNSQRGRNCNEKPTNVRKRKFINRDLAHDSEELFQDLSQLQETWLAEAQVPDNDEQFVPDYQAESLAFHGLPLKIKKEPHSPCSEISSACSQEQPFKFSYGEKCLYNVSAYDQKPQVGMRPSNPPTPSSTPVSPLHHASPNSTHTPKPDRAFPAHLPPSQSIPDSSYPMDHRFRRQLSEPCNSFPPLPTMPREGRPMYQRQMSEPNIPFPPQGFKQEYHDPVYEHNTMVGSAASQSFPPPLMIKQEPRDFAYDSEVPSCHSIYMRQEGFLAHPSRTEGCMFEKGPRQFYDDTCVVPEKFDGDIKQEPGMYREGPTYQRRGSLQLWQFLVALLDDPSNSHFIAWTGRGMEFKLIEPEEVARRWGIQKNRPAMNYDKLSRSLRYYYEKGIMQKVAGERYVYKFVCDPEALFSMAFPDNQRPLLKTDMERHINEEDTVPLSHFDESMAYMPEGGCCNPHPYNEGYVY
sequence,measurement,setting,value
GACTCA,binding signal,FLI1,"1.06 fold enrichment (6-mer frequency, TF over GST control)"
same,binding signal,GABPA,"1.02 fold enrichment (6-mer frequency, TF over GST control)"
same,binding signal,SPIB,"1.09 fold enrichment (6-mer frequency, TF over GST control)"
same,binding signal,ELK3,"1.04 fold enrichment (6-mer frequency, TF over GST control)"
same,binding signal,FEV,"1 fold enrichment (6-mer frequency, TF over GST control)"
CATAGA,binding signal,HSF1,"1.15 fold enrichment (6-mer frequency, TF over GST control)"
GACGTT,binding signal,FLI1,"1.05 fold enrichment (6-mer frequency, TF over GST control)"
same,binding signal,ELF5,"1.01 fold enrichment (6-mer frequency, TF over GST control)"
CGTTGG,binding signal,FLI1,"1.08 fold enrichment (6-mer frequency, TF over GST control)"
same,binding signal,ETV1,"1.01 fold enrichment (6-mer frequency, TF over GST control)"
same,binding signal,ERF,"1.07 fold enrichment (6-mer frequency, TF over GST control)"
same,binding signal,ETV7,"1.07 fold enrichment (6-mer frequency, TF over GST control)"
